Here are results for 40 compounds from PubChem BioAssay (NCATS).

Records with an inconclusive call do not appear. Where a call stands in place of a potency, no number is given. Active and inactive are the calls of the source. The call rests on the fitted dose curve; in most records, active means well fitted cell-killing curve with a large enough effect; inconclusive means small, poorly fitted or top-dose-only effect; inactive means flat fitted curve, though single readings scatter.
Potency means the concentration at half of the fitted maximal effect.

This test in a line: Cell Viability - LYMP2-011 (AID 969). Further: nearly all actives have a fitted effect of over 60% in size. Particulars: LYMP2-011 lymphoblastoid cells viability; series mostly up to 92.2 µM. An excerpt: NIH Chemical Genomics Center [NCGC]
NIH Molecular Libraries Screening Centers Network [MLSCN]
National Institutes of Environmental Health Sciences [NIEHS]
National Toxicology Program [NTP]
We have developed a 1536-well cell-based assay for quantitative high throughput screening (qHTS) against a number of cell lines to determine in vitro cytotoxicity of small molecules. This particular assay uses a human lymphoblastoid cell line (LYMP2-011) purchased from Coriell Institute for Medical Research.
NCGC Assay Protocol Summary:
The CellTiter-Glo luminescent cell viability assay (Promega) is a homogeneous method to measure the number of viable cells in culture. The end point readout of this assay is based on quantitation of intracellular ATP, an indicator of metabolic activity, using the luciferase reaction. Luciferase catalyzes the oxidation of beetle Luciferin to oxyluciferin and light in the presence of ATP. The luminescent signal is proportional to amount of ATP present.
Using the CellTiter-Glo luminescent cell viability assay, the amount of cellular ATP was measured in the lymphoblastoid cell line with complete culture medium following compound treatment for 24 hours. The assay was performed in opaque white Kalypsys 1536-well plates. In the screen, tetraoctylammonium bromide was used as positive control. Library compounds were measured for their ability to cause acute toxicity in the cell line, as reflected by a decrease in intracellular ATP levels, in a concentration-dependent manner. […] AC50 values were determined from concentration-response data modeled with the standard Hill equation.
qHTS protocol for CellTiter Glo lymphoblastoid cellular assay
[Step] [Parameter] [Value] [Description]
1. Reagent; 5 uL; 2500 lymphoblastoid cells/well
2. Time; 5 hr; 37 C incubation
4. Controls; 23 nL; Tetraoctylammonium bromide 6.4pM to 92 uM
5. Time; 24 hr; 37 C incubation
6. Reagent; 5 uL; CellTiter Glo reagent
7. Time; 30 min; Room Temperature
8. Detection; Luminescence; Viewlux plate reader
Keywords: cell viability, cytotoxicity, lymphoblastoid cell line, luminescence, NTPHTS, NTPHTS_NCGC, NIEHS, DSSTox, MLSMR, MLSCN, NIH Roadmap, qHTS, NCGC
For `CN(C)c1ccccc1`, the Potency entry was “inactive”.

As to `COc1ccccc1N`, the Potency entry is “inactive”.

For `N#CC(O)c1ccccc1` (stereo not given), the Potency result is “inactive”.

On to `c1ccc(C2CO2)cc1` (stereo not given), for which the Potency entry was “inactive”.

For `C=CCBr`, the Potency result was “inactive”.

In the case of `Oc1cc(Cl)cc(Cl)c1`, the Potency result was “inactive”.

Take `O=Cc1ccc2c(c1)OCO2`: the Potency entry is “inactive”.

With `CCCBr`, the Potency result is “inactive”.

For the compound `BrC(Br)Br`, the Potency entry was “inactive”.

In the case of `Cc1ccc(N=C=O)cc1N=C=O`, the Potency entry is “inactive”.

As for `CCCCC#N`, the Potency result is “inactive”.

For the compound `N#CCCC#N`, the Potency entry is “inactive”.

Consider `Nc1ccc(Cc2ccc(N)c(Cl)c2)cc1Cl`, for which the Potency entry is “inactive”.

On to `Cc1cccc(N)c1C`, for which the Potency entry is “inactive”.

For the compound `Clc1ccccc1`, the Potency entry is “inactive”.

For `CN1CSC(=S)N(C)C1`, the Potency was 39.8 µM (active).

As to `CC(C)(C)C(O)(CCc1ccc(Cl)cc1)Cn1cncn1` (stereo not given), the Potency result was “inactive”.

Take `CC(Cl)CCl` (stereo not given): the Potency entry was “inactive”.

Take `ClC(Cl)(Cl)C(Cl)(Cl)Cl`: the Potency result was “inactive”.

With `Cc1cc(-c2cc(C)c(N)c(C)c2)cc(C)c1N`, the Potency entry is “inactive”.

On to `O=S(=O)(Cl)c1ccccc1`, for which the Potency result is “inactive”.

`CCOC(=O)CC(SP(=O)(OC)OC)C(=O)OCC` (stereo not given): the Potency result was “inactive”.

In the case of `COc1cc(-c2ccc(N)c(OC)c2)ccc1N`, the Potency result is “inactive”.

In the case of `[N-]=[N+]=[N-]`, the Potency result is “inactive”.

In the case of `CC(C)(Cl)Cl`, the Potency entry was “inactive”.

As for `ClC(Br)Br`, the Potency entry is “inactive”.

On to `CCBr`, for which the Potency entry is “inactive”.

As for `CCCCCOC(=O)c1ccccc1C(=O)OCCCCC`, the Potency result is “inactive”.

In the case of `Cc1cc(Cl)ccc1O`, the Potency entry is “inactive”.

For the compound `Clc1ccc(C(Cl)(Cl)Cl)c(Cl)c1`, the Potency result was “inactive”.

Turning to `ClCC(Cl)CCl`, the Potency result was “inactive”.

In the case of `Cl/C=C/CCl`, the Potency entry was “inactive”.

Regarding `CC(C#N)CCC#N` (stereo not given), the Potency entry was “inactive”.

Turning to `C/C=C/CC#N`, the Potency entry was “inactive”.

As to `ClCC(Br)CBr` (stereo not given), the Potency result is “inactive”.

With `Nc1cc(Cl)ccc1Cl`, the Potency entry is “inactive”.

Take `CCCCCCCCCCCCCl`: the Potency entry is “inactive”.

Turning to `COc1ccc(C=O)cc1`, the Potency entry was “inactive”.

On to `Cc1ccc(N)cc1C`, for which the Potency entry is “inactive”.

For the compound `C=C(Cl)CCl`, the Potency result was “inactive”.
